In all, about 310,000 compounds went through this assay and about 2,200 (0.71%) showed an effect of 50% or more. Effects have a minus sign here. Only a selection was taken, and strong results are over-represented in it overall.

The experiment deals with human ether-à-go-go-related gene (hERG) potassium channel (human, UniProt Q12809). Put plainly: primary screen, population patch clamp on CHO cells stably expressing hERG; higher = less effect of the substance.
human ether-à-go-go-related gene (hERG) potassium channel, sequence (Q12809 whole entry, looked up): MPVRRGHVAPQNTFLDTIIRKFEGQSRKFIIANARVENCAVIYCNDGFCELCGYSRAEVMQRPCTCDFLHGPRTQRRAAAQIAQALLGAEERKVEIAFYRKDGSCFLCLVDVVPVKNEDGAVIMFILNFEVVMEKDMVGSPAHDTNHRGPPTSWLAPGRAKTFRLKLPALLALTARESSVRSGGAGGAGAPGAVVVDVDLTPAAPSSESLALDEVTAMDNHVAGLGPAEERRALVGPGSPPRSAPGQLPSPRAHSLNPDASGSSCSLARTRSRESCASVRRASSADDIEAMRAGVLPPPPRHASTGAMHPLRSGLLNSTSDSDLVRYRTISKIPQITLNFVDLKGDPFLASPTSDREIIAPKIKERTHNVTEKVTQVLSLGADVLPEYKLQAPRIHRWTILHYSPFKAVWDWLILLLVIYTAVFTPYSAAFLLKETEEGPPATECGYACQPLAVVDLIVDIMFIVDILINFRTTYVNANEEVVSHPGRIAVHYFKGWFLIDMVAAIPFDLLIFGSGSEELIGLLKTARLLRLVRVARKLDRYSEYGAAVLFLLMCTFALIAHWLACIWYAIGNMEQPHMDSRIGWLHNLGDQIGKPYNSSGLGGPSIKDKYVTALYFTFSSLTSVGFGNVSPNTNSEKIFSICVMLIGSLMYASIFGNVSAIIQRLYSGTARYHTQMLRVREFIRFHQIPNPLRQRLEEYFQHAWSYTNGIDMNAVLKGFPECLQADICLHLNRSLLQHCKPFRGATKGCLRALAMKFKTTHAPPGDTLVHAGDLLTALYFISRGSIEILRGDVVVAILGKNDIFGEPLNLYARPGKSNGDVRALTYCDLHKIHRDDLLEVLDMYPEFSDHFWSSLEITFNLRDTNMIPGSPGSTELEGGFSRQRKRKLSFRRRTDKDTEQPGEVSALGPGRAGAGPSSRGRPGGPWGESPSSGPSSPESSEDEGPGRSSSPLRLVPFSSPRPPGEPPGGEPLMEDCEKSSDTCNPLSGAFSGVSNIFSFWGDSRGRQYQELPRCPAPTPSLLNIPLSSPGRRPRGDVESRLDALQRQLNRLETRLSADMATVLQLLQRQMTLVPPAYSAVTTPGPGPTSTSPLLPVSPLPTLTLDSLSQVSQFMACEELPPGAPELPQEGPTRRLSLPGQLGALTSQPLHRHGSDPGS
Turning to `COc1cc(/C=N/NC(=O)C2CCN(CC(O)COCc3ccccc3)CC2)cc(OC)c1OC` (stereo not shown), the “hERG current change (%, negative = inhibition) at 1uM” value is -34.2%. The figure for `COc1nc(-c2ccccc2)ccc1-c1noc(-c2cccs2)n1` is 0.091%. The figure for `COc1ccc(N2CCN(C(=O)CC34CC5CC(CC(C5)C3)C4)CC2)c([N+](=O)[O-])c1` is 10.3%; for `O=[N+]([O-])c1ccc(N2CCN(C(=S)NCc3ccc(Cl)cc3)CC2)cc1` it is 12.9%. The figure for `O=C(NCCc1ccccc1F)/C(=C/c1cccnc1)NC(=O)c1ccccc1` is -3.24%; for `COc1ccc(N2C(=O)CC(NC34CC5CC(CC(C5)C3)C4)C2=O)c(OC)c1` (stereo not shown) it is 8.85%.

Take `CCOc1ccc(C(=O)N2CCN(CCc3ccccc3)CC2)cc1OCC`: the “hERG current change (%, negative = inhibition) at 1uM” value is on record as -77.5%.

Regarding `COc1ccccc1N1CCN(CCCCNC(=O)c2ccc3ccccc3c2)CC1.Cl`, the “hERG current change (%, negative = inhibition) at 1uM” value is listed as -75.8%. The figure for `CCOC(=O)C1(CCc2ccccc2)CCN(Cc2cnc(N(C)C)s2)CC1` is -86.4%; for `O=[N+]([O-])c1cccc(Cl)c1CSc1ccccn1` it is 11%; for `C/C(Cl)=C/Cn1c(SCC(C)C)nc2c1c(=O)[nH]c(=O)n2C` it is 10%.

As to `O=C(CN(C(=O)c1csnn1)c1ccc2c(c1)OCCO2)NCc1ccc(F)cc1`, the “hERG current change (%, negative = inhibition) at 1uM” value is on record as -1.13%. With `CCCCc1n(CC(=O)c2ccc(Cl)cc2)c2ccccc2[n+]1C.[Br-]`, the “hERG current change (%, negative = inhibition) at 1uM” value is on record as 10.7%. The figure for `CN(C)CCCNc1ncc(C(F)(F)F)cc1Cl` is 10.3%; for `CCCOc1ccc(C2C(C(=O)c3ccc(C)o3)=C(O)C(=O)N2Cc2ccco2)cc1OCC` (stereo not shown) it is 14.9%; for `Cc1ccc(Cn2cnc3ccccc32)cc1` it is 13%. With `Cc1ccccc1NC(=O)N1CCC(C(=O)c2ccc(F)cc2)CC1` the figure was 17.6%.

With `Cc1ccc(-n2nnnc2SCc2ccc(C(=O)O)cc2)cc1C`, the “hERG current change (%, negative = inhibition) at 1uM” value is listed as -80.9%. With `CN(C)c1ccc(NC(=O)CN2CCN(CC(=O)Nc3ccc(F)cc3)CC2)cc1` the figure was -61.1%. The figure for `O=C(/C=C/c1cccc([N+](=O)[O-])c1)N1CCN(Cc2ccccc2)CC1` is -20.3%; for `CS(=O)(=O)Nc1ccccc1C(=O)NCc1ccco1` it is 1.75%. Turning to `CCOC(=O)c1ccc(NC(=S)N(CCCN2CCN(CC)CC2)Cc2cccs2)cc1`, the “hERG current change (%, negative = inhibition) at 1uM” value amounted to -40.2%. With `CCCCN(C)C(=O)c1nc2ccccn2c1CN1CCSCC1` the figure was 12.1%; with `CC(C)Oc1ccc(/C(O)=C2/C(=O)C(=O)N(Cc3cccnc3)C2c2ccco2)cc1` (stereo not shown), 14.2%. For the compound `CN(C)CCNC(=O)/C(=C/c1ccc(-c2cccc([N+](=O)[O-])c2)o1)NC(=O)c1ccccc1`, the “hERG current change (%, negative = inhibition) at 1uM” value is on record as -37.2%.

Turning to `O=C(CCNS(=O)(=O)c1cccs1)N1CCN(c2cccc(C(F)(F)F)c2)CC1`, the “hERG current change (%, negative = inhibition) at 1uM” value was -2.16%.

Take `Cc1ccc2nc3c(c(Nc4ccc5c(c4)OCCO5)c2c1)CCC3.Cl`: the “hERG current change (%, negative = inhibition) at 1uM” value is -5.67%.

Regarding `O=C(C[n+]1cccc2ccccc21)c1ccccc1.[Br-]`, the “hERG current change (%, negative = inhibition) at 1uM” value stood at 8.9%.

In the case of `CN(C)CCCNC1=CC(=O)CC(c2ccccc2)C1` (stereo not shown), the “hERG current change (%, negative = inhibition) at 1uM” value is on record as -1.56%.

With `COCCNC(=S)N(CCN(C)C)Cc1cc2cc3c(cc2[nH]c1=O)OCO3`, the “hERG current change (%, negative = inhibition) at 1uM” value turned out to be 15.5%. With `COc1ccccc1C1/C(=C(/O)c2ccccc2)C(=O)C(=O)N1CC(C)C` (stereo not shown) the figure was 10.7%. The figure for `CCn1c(=O)c(CCC(=O)NCC2CCCO2)c(C)c2c(C)nn(-c3ccc(C)cc3)c21` (stereo not shown) is 19.9%. Take `CN(C)c1ccc(/C=C/C(=O)c2ccccc2)cc1[N+](=O)[O-]`: the “hERG current change (%, negative = inhibition) at 1uM” value was -0.74%.

For `COc1ccc(-c2nc(=S)[nH][nH]2)cc1OC`, the “hERG current change (%, negative = inhibition) at 1uM” value is given as 10.4%.

`C(=C\CSc1nnnn1-c1ccccc1)/CSc1nnnn1-c1ccccc1`: the “hERG current change (%, negative = inhibition) at 1uM” value was 0.568%. As for `CCCNS(=O)(=O)c1cc(Br)cc2c1N(C(=O)CC)CC2`, the “hERG current change (%, negative = inhibition) at 1uM” value is 4.42%. Regarding `Nc1[nH]c(N=NC(=O)c2ccccc2O)c2ccccc12`, the “hERG current change (%, negative = inhibition) at 1uM” value was -57.5%. As to `COCCn1c(SCC(=O)N2CCCCC2)nc2ccccc2c1=O`, the “hERG current change (%, negative = inhibition) at 1uM” value is listed as -30.8%. Regarding `O=C(CC1OC(=O)c2ccccc21)Nc1cccc(S(=O)(=O)N2CCCCCC2)c1` (stereo not shown), the “hERG current change (%, negative = inhibition) at 1uM” value turned out to be 0.598%.

As for `Cn1c(=O)cc(SCC(=O)N2CCCC2)c2ccccc21`, the “hERG current change (%, negative = inhibition) at 1uM” value was 9.79%.

Take `COc1ccccc1-c1nnc(SCC(=O)NC2CCS(=O)(=O)C2)n1CCc1ccccc1` (stereo not shown): the “hERG current change (%, negative = inhibition) at 1uM” value is 11.2%. The figure for `Cc1nc(NC(=O)c2ccccc2[N+](=O)[O-])sc1C(=O)N(C)C` is 16.4%; for `O=C(NCCc1ccc(Cl)cc1)/C(=C/c1cccnc1)NC(=O)c1ccccc1` it is -53.8%; for `N/C(=N\OC(=O)CCC1CCCC1)c1cccc([N+](=O)[O-])c1` it is -53.8%.

Consider `COc1ccc(C(=O)C2CCCN(Cc3c(O)cccc3OC)C2)cc1OC` (stereo not shown), for which the “hERG current change (%, negative = inhibition) at 1uM” value amounted to -7.05%. With `OC(c1ccccc1)(c1ccc(Cl)cc1)C1CN2CCC1CC2` (stereo not shown) the figure was -11.9%; with `COc1ccc(OCC(O)CN2CCN(Cc3ccc4c(c3)OCO4)CC2)cc1.Cl` (stereo not shown), -9.87%; with `CCOC(=O)N1CCC(NC(=O)c2cc(C(=O)Nc3ccc(OC)c(OC)c3)ccc2CO)CC1`, 4.41%. Consider `COc1cccc(CC2(CO)CCCN(C/C=C/c3ccccc3OC)C2)c1` (stereo not shown), for which the “hERG current change (%, negative = inhibition) at 1uM” value worked out at -32.8%. `CC(NCC(=O)NCCc1ccc(S(N)(=O)=O)cc1)c1ccc(F)cc1` (stereo not shown): the “hERG current change (%, negative = inhibition) at 1uM” value is given as 15.1%. As for `Cc1ccc(-c2cc(C(=O)NCCc3ccccn3)c3ccccc3n2)c(C)c1`, the “hERG current change (%, negative = inhibition) at 1uM” value is -13.8%. The figure for `COc1ccc(NC(=S)N(CCCN2CCC(C)CC2)Cc2cccs2)cc1` is -47.5%; for `CC1CCCN(CCOCCOc2ccc(Br)cc2Cl)C1.O=C(O)C(=O)O` (stereo not shown) it is -7.22%.

On to `O=C(CN1CCN(C(=O)c2cccs2)CC1)Nc1ccc(Br)cc1`, for which the “hERG current change (%, negative = inhibition) at 1uM” value is listed as -68.2%. Consider `O=S(=O)(c1ccccc1Cl)N1CCC(Cc2ccccc2)CC1`, for which the “hERG current change (%, negative = inhibition) at 1uM” value worked out at 13.5%. `Cn1c2ccccc2c2nnc(SC3CCOC3=O)nc21` (stereo not shown): the “hERG current change (%, negative = inhibition) at 1uM” value was 3.35%. Regarding `O=C1CC2(CCN(C(=O)c3ccc([N+](=O)[O-])cc3)CC2)Oc2ccccc21`, the “hERG current change (%, negative = inhibition) at 1uM” value is recorded as -87.5%.

With `Fc1cccc(Cc2noc(CN3CCN(C4CCc5ccccc5C4)CC3)n2)c1` (stereo not shown), the “hERG current change (%, negative = inhibition) at 1uM” value is on record as -67.5%. With `O=C(CSc1nn(-c2ccc(Cl)cc2)c(=S)s1)N1CCN(C(=O)c2ccco2)CC1` the figure was -44.1%; with `CCCCNC(=O)C1CCCN1C(=O)Nc1ccccc1` (stereo not shown), 0.208%; with `Cc1cccn2c(=O)c3cc(C(=O)NCc4ccc(F)cc4)c(=N)n(CC4CCCO4)c3nc12` (stereo not shown), -81.8%.

Consider `Cc1nc2ccccn2c1C(=O)N=Nc1c(O)[nH]c2ccccc12`, for which the “hERG current change (%, negative = inhibition) at 1uM” value was 13.2%. With `COc1ccccc1OCc1ccc(C(=O)NN)cc1` the figure was 5.11%; with `O=C(c1sc2ccccc2c1Cl)N1CCN(c2ncccn2)CC1`, 6.43%.

Source of the values: PMC4336329 (PLoS ONE, 2015).
